From PubChem BioAssay
aSyn 5UTR act – Activators via SNCA 5'UTR binding, MLPCN | activity score, % (tested at 7.5 µM), hits read low | alpha-synuclein 5'UTR reporter, activators screen | actives 7.1% (n = 300,000); in the data active = activity score below about -60%
An asterisk follows results filed as active. A selection follows.

SMILES | aSyn 5UTR act
COc1ccccc1OCc1csc(NC(=O)c2ccco2)n1 | -108*
O=C(Nc1ccc2oc(-c3ccccc3)nc2c1)c1cccs1 | -295*
C=CCn1c(-c2ccccc2)c[nH]c1=S | -120*
Cc1ccc(NC(=O)c2cccc(Cl)c2)nc1 | -75*
Cc1ccc(-n2nnnc2SCC(=O)Nc2sc(C)c(C)c2C#N)cc1C | -71*
Cc1c(CC(=O)NC(C)C)c(=O)oc2cc3c(cc12)CCC(C)(C)O3 | -78*
CCN(C(=O)c1ccco1)c1nnc(-c2ccc(OC)cc2)s1 | -135*
O=C(Cc1ccccc1)Nc1nc(-c2cccs2)cs1 | -136*
Cc1ccc(NC(=O)c2ccc(OC(=O)C(C)Oc3ccc(Cl)cc3C)cc2)cc1 (centres undefined) | -128*
CNC(=O)c1sc2nc(-c3ccc(OC)cc3)cn2c1C | -138*
CN(C)c1ccc(NC(=O)CN2CCc3ccccc3C2)cc1 | -79*
O=S(=O)(/C=C/c1ccccc1)Oc1ccccc1 | -80*
COC(=O)c1ccc(NC(=O)C2CCCO2)cc1 (centres undefined) | -64*
CC(C)(C)c1ccc(C(=O)NCc2ccc(Cl)cc2)cc1 | -75*
COc1ccc2cc(C(=O)c3ccccc3)c(=O)oc2c1 | -151*
COc1ccc(CSc2nc3ccccc3[nH]2)cc1 | -189*
Cc1nc(N)nc(N)c1CCCc1ccc(Cl)c(Cl)c1 | 92
Oc1ccccc1C1CC(c2cccs2)=NC(c2ccc(Cl)cc2)N1 (centres undefined) | -94*
CCOC(=O)c1ccc2ncc(-c3ccccc3)nc2c1 | -160*
O=C(Nc1cccn2ncnc12)c1ccccc1 | -65*
COC(=O)C1=C(O)/C(=C\c2cc(C)n(-c3ccccc3C)c2C)N=C1C | -82*
COC(=O)c1c(NC(=O)c2ccc(C)o2)sc2c1CCCCC2 | -184*
COC(=O)c1c(-c2cccs2)csc1NC(=O)c1cccnc1 | -87*
CCOc1cccc(-c2nc3cc(C)ccc3o2)c1 | -153*
S=C(Nc1ccc(Cl)cc1)Nc1ccc2cn[nH]c2c1 | -175*
SMILES | aSyn 5UTR act
CCN(CC)CCNC(=O)c1cc2c(=O)n(C)c3ccccc3c2s1 | -70*
CCC(CC)NC(=O)/C=C/c1ccccc1Cl | -100*
O=C(Cc1cccs1)NCc1cccc(Br)c1 | -112*
CC(C)(C)n1cnc2cc(NCc3cccs3)ccc21 | -102*
O=c1c2[nH]c3ccccc3c2ncn1CCC1=CCCCC1 | -121*
O=C(NC1CCCCC1)c1ccc(-c2ccccc2[N+](=O)[O-])o1 | -83*
Cc1cc(N/C=C/C(=O)c2ccccc2)ccc1Br | -78*
O=C(Nc1cccc(-c2cn3c(n2)SCC3)c1)c1ccc2ccccc2n1 | -141*
N/C(=N\OC(=O)/C=C/c1ccccc1)c1ccccn1 | -99*
COc1cccc(/C=N/NC(=S)Nc2cccc(C(=O)O)c2)c1O | 55
CCOC(=O)c1ccc(N/C=C/C(=O)c2ccccc2)cc1 | -188*
CCOc1ccc2nc(NC(=S)N(C)C)sc2c1 | -82*
Cc1csc(Nc2ccc(Cl)cc2)n1 | -113*
COc1ccc(-n2ncc3c(NCC4CCCO4)ncnc32)cc1 (centres undefined) | -140*
Cc1cccnc1NC(=O)c1ccc(OCc2c(C)noc2C)cc1 | -81*
COc1ccc2nc(Nc3ccccc3)sc2c1 | -119*
N#C/C(=C\Nc1ccc2c(c1)OCCO2)c1nc2ccccc2[nH]1 | -65*
Cn1c(CO)cnc1SCC(=O)c1ccc(F)cc1 | -65*
O=C(Nc1cccnc1)c1cc2c(ccc3ccccc32)o1 | -104*
Cc1ccc(-n2ncc3c(N4CCCC(C)C4)ncnc32)c(C)c1 (centres undefined) | -125*
Cc1ccc(NC(=O)CSc2ccc(-c3ccc4c(c3)OCO4)nn2)cc1F | -76*
O=c1c(Br)c(N2CCOCC2)cnn1-c1ccccc1 | -144*
O=C(/C=C/c1ccc(Cl)cc1Cl)c1ccc[nH]1 | -139*
CN(C)c1ccc(NC(=O)CCn2c(=S)oc3ccccc32)cc1 | -100*
NC(=O)CSc1nc2cccnc2n1-c1ccc(F)cc1 | 52
SMILES | aSyn 5UTR act
O=C(NCc1ccco1)Nc1ccc(Br)cc1Cl | -170*
COc1cc(OC)cc(C(=O)Nc2ccc(NC(=O)c3ccco3)c(C)c2)c1 | -123*
Cc1ccc(CNc2ccc(Cl)cc2[N+](=O)[O-])cc1 | -76*
Cc1nc2c(-c3ccccc3)c(C)nn2c(N)c1-c1ccccc1 | -137*
Brc1ccc2nc(N3CCN(c4ccccc4)CC3)sc2c1 | -143*
O=c1[nH]nc(SCc2nc3ccccc3s2)n1C1CC1 | -144*
O=C(Nc1ccc(F)c([N+](=O)[O-])c1)c1ccc2c(c1)OCCO2 | -138*
CCCc1ccc(-c2cc(C(=O)Nc3ccc([N+](=O)[O-])cn3)c3ccccc3n2)cc1 | -90*
O=C(COc1ccc(Cl)cc1Br)Nc1ccncc1 | -146*
N#CCCCC#Cc1ccc2c(c1)COc1c3ccccc3nn1-2 | 77
CN(CCC#N)C(=O)CSc1ncnc2sc(-c3ccccc3)cc12 | -106*
COC(=O)C1=C(C)NC(C)=C(C(=O)OC)C1c1ccc(-c2cccc(Cl)c2Cl)o1 | -72*
CCOc1ccc(N(CC(=O)Nc2cccc(C)c2)S(C)(=O)=O)cc1 | -86*
C=C(C)CSc1nncn1/N=C/c1ccc(OC)cc1 | -187*
Cc1ccc(NC(=O)C2COc3ccccc3O2)cc1 (centres undefined) | -154*
CC1CCCN(C(=O)COC(=O)c2n[nH]c3ccccc23)C1 (centres undefined) | -140*
COc1cccc(NC(=O)c2cc3ccccc3cc2OC)c1 | -151*
CN(C)c1ccc(C2C3CCCc4ccccc4C3=NN2C)cc1 (centres undefined) | -134*
COc1cc(C)ccc1OCc1cc(C(=O)N(Cc2c(C)nn(C)c2C)C2CC2)no1 | -81*
COC(=O)c1cccc(NC(=S)Nc2cccc(Cl)c2Cl)c1 | -69*
CCc1nc(C)c(C(=O)N2CCCC(C(=O)Nc3cccc(-c4cccc(C)c4)c3)C2)o1 (centres undefined) | -77*
COCCn1c(SCc2nc3ccccc3s2)nc2ccccc21 | -144*
O=C(CSc1nncs1)NC(=O)Nc1ccc2c(c1)OCCO2 | -134*
O=C(Nc1ccccn1)c1onc2c1CCCC2 | 96
Cc1cc(NS(=O)(=O)c2ccc(NC(=O)Nc3ccc4c(c3)OCO4)cc2)no1 | -71*
SMILES | aSyn 5UTR act
CCN1C(=O)S/C(=C\c2ccc(N3CCOCC3)cc2C)C1=O | -148*
O=C(NCCC1=CCCCC1)c1ccc(Br)o1 | -83*
Cc1[nH]n(-c2nc(-c3cccc([N+](=O)[O-])c3)cs2)c(=O)c1C | -135*
COC(=O)c1sc(NC(=O)/C=C/c2ccc(C)cc2)nc1C | -71*
O=C(Nc1ccc2oc(-c3cccnc3)nc2c1)c1ccco1 | -135*
O=C1OC(/C(=C\Nc2cc(Cl)ccc2O)[N+](=O)[O-])c2ccccc21 (centres undefined) | -102*
N=c1ccn2c(n1)OC1C(O)C(CO)OC12 (centres undefined) | 112
O=C(Nc1cccc(Cl)c1)Nc1ccccc1C(=O)O | -120*
Cc1cccc(C)c1OCc1cc(C(=O)NC2CCC2)no1 | -66*
CCN=C1NN=C(c2c[nH]c3ccccc23)CS1 | -68*
CCC(=O)N(c1ccc(C(=O)O)cc1)c1nc(-c2ccc(OC)cc2)c(C)s1 | -185*
Cc1ccc(C(=O)Nc2ccc3c(c2)OCO3)cc1NC(=O)c1ccco1 | -71*
Cn1c(CCNC(=O)c2cccs2)nnc1SCC(=O)Nc1nc(-c2ccccc2)cs1 | -73*
Cc1ccn2cc(-c3cccc(NC(=O)C(C)C)c3)nc2c1 | -107*
c1ccc(-c2ccc(OCCOCCn3cncn3)cc2)cc1 | -175*
O=C(CSc1ccc(F)cc1)Nc1ccc(Br)cc1 | -149*
Cc1ccc(N=c2c([N+](=O)[O-])nn(-c3ccccc3)n2O)c(C)c1 | -195*
Cc1nc2ccc(NC(=O)c3ccc(Br)o3)cc2s1 | -186*
Cc1cccc(NC(=S)NCc2ccccn2)c1 | -77*
COc1ccc(NC(=O)c2c(NC(=O)CCC(=O)O)sc(-c3ccccc3)c2C)cc1 | -76*
